Design in all cases: scale not given: direction of the effect not stated beside the values
Test [1] concerns the target Protein translocase subunit SecA (Escherichia coli (strain K12)) (UniProt P10408). Kind of test: Assay to Identify E. coli SecA ATPase Inhibitors. The test is classed as functional. To be noted: 30 µM.
The target of test [2] is T1, Ubiquitin-activating enzyme e1, putative (Leishmania donovani (strain BPK282A1)) (UniProt E9BSI1).
T1 sequence (whole entry): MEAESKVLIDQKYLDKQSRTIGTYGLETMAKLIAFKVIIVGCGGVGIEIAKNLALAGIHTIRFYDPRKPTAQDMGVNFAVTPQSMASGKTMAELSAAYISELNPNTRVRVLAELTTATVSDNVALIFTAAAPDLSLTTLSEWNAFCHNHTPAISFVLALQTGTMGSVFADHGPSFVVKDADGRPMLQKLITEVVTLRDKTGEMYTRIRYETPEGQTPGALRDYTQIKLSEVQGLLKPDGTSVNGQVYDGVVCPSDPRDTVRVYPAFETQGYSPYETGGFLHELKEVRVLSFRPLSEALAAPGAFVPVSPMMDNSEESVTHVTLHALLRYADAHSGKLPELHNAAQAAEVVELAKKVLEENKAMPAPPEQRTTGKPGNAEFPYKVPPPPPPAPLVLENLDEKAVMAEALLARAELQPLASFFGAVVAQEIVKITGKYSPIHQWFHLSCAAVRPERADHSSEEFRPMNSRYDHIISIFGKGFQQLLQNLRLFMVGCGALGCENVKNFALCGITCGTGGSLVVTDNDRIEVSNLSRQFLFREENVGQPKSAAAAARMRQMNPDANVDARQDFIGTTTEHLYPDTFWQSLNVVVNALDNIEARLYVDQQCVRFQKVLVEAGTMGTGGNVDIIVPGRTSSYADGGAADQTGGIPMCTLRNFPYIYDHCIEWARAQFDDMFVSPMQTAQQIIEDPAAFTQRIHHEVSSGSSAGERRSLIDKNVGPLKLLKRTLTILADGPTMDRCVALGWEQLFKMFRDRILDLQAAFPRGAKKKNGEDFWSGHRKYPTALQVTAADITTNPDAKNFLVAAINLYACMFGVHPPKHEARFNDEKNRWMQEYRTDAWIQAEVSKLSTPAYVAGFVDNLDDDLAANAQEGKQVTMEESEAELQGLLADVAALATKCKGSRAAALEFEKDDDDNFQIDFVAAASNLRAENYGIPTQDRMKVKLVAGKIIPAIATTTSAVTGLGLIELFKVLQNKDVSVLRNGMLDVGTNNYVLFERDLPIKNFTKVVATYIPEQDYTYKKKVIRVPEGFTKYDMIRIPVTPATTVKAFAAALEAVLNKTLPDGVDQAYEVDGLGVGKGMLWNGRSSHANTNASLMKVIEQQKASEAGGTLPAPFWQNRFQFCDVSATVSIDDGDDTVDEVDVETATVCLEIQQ
Kind of test: Leishmania donovani Ubiquitin Activating Enzyme (LdE1). The test is classed as functional. The settings on record: 30 µM.

Test [3] has as its target AMP-activated protein kinase, AMPK (Homo sapiens) (UniProt P54646+O43741+P54619+Q9UGJ0+Q9Y478+Q13131+Q9UGI9). As to the kind of experiment: AMP-dependent Kinase enzyme assay. An in vitro enzyme assay that detects ADP turnover that is directly proportional to AMPK activity. This uses naive AMPK that is activated during the assay with MK-8722. The test is classed as functional. To be noted: 30 µM.

Test [4] has as its target Sialic acid-binding Ig-like lectin 9 (Homo sapiens) (UniProt Q9Y336). As to the kind of experiment: Hs-Siglec9 ALPHAscreen SOP 20170721. The settings on record: 10 µM. Background: Bead proximity is the source of the signal in Alpha formats.
The subject of another test is Trypanosoma cruzi. Kind of test: Trypanosoma cruzi phosphomannomutase and mannose-1-phosphate guanylyltransferase assay. The test is classed as functional. The settings on record: 10 µM.
The target in test [5] is T2, Arginase-2, mitochondrial (Homo sapiens) (UniProt P78540).
T2 sequence (whole entry): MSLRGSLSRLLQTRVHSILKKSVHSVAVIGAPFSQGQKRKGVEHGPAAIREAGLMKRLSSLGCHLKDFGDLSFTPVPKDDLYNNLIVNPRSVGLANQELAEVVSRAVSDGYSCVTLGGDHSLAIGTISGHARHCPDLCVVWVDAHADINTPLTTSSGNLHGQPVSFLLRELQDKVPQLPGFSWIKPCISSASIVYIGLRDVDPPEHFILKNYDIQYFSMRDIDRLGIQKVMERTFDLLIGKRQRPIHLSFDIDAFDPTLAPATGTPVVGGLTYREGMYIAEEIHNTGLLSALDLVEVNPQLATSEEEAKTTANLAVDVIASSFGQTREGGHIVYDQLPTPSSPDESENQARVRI
Kind of test: in vitro enzyme assay to detect the production of urea directly proportional to the activity of Arginase II. Also: in the data most compounds retested in dose-response had high values. The test is classed as functional. To be noted: 33.3 µM.

Test [6] has as its target T3, Proteasome subunit beta (Trypanosoma cruzi) (UniProt O96673).
T3 sequence (whole entry): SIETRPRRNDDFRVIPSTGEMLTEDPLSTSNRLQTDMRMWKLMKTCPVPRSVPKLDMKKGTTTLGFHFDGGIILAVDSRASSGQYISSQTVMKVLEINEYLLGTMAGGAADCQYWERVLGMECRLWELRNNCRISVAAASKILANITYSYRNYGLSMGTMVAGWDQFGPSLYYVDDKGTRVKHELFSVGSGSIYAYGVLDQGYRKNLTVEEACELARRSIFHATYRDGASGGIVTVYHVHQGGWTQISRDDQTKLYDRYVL
As to the kind of experiment: Trypanosoma cruzi proteasome chymotrypsin-like activity (TcProtChymo) assay. Also: in the data most compounds retested in dose-response had high values. Format: functional. To be noted: 9.37 µM.

The species named for a further test is Homo sapiens. As to the kind of experiment: To identify inhibition of the IFN signalling (Jak-Stat) pathway via expression of an eGFP reporter gene under the control of an IFN-stimulated response element (ISRE) containing MxA promoter. The test is classed as functional. The settings on record: 30 µM.
Test [7] has as its target T4, Tyrosyl-tRNA synthetase, putative (Trypanosoma cruzi (strain CL Brener)) (UniProt Q4DSP6).
T4 sequence (whole entry): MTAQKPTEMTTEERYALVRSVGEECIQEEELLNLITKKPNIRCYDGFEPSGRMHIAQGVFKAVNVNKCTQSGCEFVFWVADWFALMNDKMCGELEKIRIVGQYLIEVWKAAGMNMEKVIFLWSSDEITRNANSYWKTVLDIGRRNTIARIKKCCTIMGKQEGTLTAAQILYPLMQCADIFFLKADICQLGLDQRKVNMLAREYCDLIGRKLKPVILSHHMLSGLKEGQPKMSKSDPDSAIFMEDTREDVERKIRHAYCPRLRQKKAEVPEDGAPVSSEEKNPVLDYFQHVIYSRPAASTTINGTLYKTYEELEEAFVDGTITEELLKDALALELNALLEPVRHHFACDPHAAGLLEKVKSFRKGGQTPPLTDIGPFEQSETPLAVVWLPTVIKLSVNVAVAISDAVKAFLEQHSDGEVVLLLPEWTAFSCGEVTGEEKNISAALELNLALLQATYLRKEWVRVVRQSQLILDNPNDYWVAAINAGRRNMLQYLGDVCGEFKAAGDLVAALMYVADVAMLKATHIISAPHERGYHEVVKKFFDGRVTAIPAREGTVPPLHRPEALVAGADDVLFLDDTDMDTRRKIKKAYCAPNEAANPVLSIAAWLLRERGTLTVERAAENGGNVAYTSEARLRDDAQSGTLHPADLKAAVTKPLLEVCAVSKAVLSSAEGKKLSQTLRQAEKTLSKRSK
As to the kind of experiment: Trypanosoma cruzi tyrosyl tRNA synthetase (TcYRS) _High Tyrosine SOP. Also: in the data most compounds retested in dose-response had high values. Format: functional. The settings on record: 30 µM.

Test [8] addresses T4, Tyrosyl-tRNA synthetase, putative (Trypanosoma cruzi (strain CL Brener)). Kind of test: Trypanosoma cruzi tyrosyl tRNA synthetase (TcYRS) SOP. Format: functional. To be noted: 30 µM.
The target of test [9] is Chromo domain-containing protein 1 (Saccharomyces cerevisiae (strain ATCC 204508 / S288c) (Baker's yeast)) (UniProt P32657). As to the kind of experiment: ScCHD-1 Enzyme Inhibition Assay. Also: in the data most compounds retested in dose-response had high values. Format: functional. To be noted: 30 µM.

Consider eleven compounds from ChEMBL document CHEMBL3988442, “University of Dundee, Small-Polar-MMV Screening Library” (2021).

SMILES strings stand for the structures. For some of these results: Entries with a potency or affinity are not part of this list.

Sialic acid-binding Ig-like lectin 9 (Homo sapiens), sequence (Q9Y336 whole entry): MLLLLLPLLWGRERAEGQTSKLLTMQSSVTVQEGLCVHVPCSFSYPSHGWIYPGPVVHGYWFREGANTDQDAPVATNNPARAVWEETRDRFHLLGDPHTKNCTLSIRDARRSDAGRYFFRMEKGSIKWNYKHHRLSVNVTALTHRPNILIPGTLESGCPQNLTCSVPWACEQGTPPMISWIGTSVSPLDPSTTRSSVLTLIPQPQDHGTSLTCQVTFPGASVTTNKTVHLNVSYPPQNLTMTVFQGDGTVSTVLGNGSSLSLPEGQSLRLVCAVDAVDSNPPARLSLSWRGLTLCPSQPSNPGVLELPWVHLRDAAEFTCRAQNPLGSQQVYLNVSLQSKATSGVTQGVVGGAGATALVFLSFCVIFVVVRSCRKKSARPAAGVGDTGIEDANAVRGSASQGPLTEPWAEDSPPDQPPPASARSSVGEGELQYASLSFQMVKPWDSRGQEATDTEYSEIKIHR
Chromo domain-containing protein 1 (Saccharomyces cerevisiae (strain ATCC 204508 / S288c) (Baker's yeast)), sequence (P32657 whole entry, the tested form may be a part): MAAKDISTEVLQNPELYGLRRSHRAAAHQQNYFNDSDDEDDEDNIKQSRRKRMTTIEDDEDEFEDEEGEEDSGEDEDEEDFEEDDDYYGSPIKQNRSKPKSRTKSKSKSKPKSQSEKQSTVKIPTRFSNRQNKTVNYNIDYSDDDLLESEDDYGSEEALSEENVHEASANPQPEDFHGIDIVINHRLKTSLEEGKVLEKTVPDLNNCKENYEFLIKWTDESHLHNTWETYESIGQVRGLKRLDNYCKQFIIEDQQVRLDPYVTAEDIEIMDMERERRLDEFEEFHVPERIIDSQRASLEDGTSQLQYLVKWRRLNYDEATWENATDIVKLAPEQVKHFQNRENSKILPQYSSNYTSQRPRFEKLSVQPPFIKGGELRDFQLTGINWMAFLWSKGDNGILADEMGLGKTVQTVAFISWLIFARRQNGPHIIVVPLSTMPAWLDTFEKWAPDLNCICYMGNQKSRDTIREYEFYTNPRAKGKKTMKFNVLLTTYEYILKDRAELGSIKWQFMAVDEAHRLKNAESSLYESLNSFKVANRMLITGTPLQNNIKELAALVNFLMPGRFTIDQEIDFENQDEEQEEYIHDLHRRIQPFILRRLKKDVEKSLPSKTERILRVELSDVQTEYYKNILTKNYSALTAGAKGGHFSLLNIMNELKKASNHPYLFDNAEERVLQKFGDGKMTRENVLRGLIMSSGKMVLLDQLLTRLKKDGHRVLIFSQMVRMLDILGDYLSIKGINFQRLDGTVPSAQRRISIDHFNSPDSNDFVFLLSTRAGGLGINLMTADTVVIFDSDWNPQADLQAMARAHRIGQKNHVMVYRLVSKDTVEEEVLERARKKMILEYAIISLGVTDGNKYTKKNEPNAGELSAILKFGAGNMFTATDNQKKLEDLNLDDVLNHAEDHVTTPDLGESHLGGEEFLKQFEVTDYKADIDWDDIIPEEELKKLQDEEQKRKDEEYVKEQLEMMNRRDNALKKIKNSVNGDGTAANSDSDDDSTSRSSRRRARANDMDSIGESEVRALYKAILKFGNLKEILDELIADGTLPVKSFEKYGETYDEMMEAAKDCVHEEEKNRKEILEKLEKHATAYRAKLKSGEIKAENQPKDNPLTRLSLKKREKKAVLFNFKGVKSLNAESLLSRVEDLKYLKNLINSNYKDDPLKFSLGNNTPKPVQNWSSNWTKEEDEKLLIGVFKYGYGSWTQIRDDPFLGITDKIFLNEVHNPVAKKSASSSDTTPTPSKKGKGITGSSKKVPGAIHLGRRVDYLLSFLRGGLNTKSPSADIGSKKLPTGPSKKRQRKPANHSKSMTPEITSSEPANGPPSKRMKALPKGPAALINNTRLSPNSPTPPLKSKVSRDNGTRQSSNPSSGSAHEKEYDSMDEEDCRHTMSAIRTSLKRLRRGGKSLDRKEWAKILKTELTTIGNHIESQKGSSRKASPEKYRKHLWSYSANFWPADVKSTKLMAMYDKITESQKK
Protein translocase subunit SecA (Escherichia coli (strain K12)), sequence (P10408 whole entry): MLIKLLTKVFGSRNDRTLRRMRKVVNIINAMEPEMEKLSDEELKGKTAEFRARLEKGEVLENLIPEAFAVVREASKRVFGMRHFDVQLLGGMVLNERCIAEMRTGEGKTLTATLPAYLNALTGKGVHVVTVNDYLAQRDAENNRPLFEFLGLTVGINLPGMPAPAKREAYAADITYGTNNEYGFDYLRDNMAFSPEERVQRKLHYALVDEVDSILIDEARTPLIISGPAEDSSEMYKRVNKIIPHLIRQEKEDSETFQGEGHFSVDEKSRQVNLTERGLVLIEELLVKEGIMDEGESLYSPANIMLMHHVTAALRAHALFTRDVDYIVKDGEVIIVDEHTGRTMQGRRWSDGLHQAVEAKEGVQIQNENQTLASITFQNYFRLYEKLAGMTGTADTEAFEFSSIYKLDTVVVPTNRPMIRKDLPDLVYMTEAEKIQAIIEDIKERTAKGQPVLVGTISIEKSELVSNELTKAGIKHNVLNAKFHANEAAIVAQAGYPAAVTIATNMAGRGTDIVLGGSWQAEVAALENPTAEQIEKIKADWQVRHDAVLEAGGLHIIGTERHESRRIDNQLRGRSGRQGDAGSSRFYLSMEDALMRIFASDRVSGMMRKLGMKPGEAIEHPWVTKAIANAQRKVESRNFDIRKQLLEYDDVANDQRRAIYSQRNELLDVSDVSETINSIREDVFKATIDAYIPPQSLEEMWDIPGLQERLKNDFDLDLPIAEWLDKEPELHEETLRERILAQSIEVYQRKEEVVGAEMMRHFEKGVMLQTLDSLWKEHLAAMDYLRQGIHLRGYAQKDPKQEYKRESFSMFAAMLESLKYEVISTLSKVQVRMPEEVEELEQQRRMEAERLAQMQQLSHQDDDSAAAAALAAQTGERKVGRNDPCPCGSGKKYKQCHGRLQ

In the case of `O=C1CC2(CCN(CC3CC3)C2)CN1c1cccc(F)c1` (stereo unspecified), the Percent Effect in test [1] is -0.129%; in [2], 10.8%; in test [3] it was -7.34%; in test [4], 0.348%; in the test with Trypanosoma cruzi, -3.81%; in test [5] it was 1.24%. Besides, the Percent Effect in test [6] was 4.38%; in the test filed under Homo sapiens it was -6.1%; in test [7], 3.23%; in test [8], 11.1%; in [9], -0.923%.

Consider `CCc1nnc2n1CCN(C(=O)c1ccc3[nH]cnc3c1)C2`, for which the Percent Effect is -7.1% in [1]; 12.5% in test [2]; -11.5% in [3]; 41.5% in test [4]; 6.9% in the test with Trypanosoma cruzi; 3.97% in [5]. The Percent Effect was 10.2% in test [6]; 0.294% in the test listed under Homo sapiens; 3.16% in test [7]; 15.4% in [8]; -13.2% in test [9].

Take `Cc1noc(C)c1CNc1cc(N2CCCC2CO)ncn1` (stereo unspecified): the Percent Effect in [1] was -2.84%; in test [2], 6.33%; in test [3], -25.2%; in [4], 4.54%; in the test on Trypanosoma cruzi it was 1.54%; in test [5], 1.5%. The Percent Effect was 1.03% in test [6]; -8.87% in the test filed under Homo sapiens; 0% in test [7]; 12.7% in test [8]; -23.1% in test [9].

For the compound `CC(=O)N1CCC[C@H]1C(=O)NCCOc1cccc(Cl)c1`, the Percent Effect in test [1] was -0.692%; in test [2], 7.79%; in test [3] it was -8.32%; in [4] it was -3.36%; in the test with Trypanosoma cruzi, 4.31%; in [5] it was 4.98%. Besides, the Percent Effect in test [6] was 13.7%; in the test listed under Homo sapiens, 12.4%; in [7], 6.8%; in test [8], 24.4%; in [9], -9.94%.

With `CSC(C)C(=O)N1CCCN(Cc2cscn2)CC1` (stereo unspecified), the Percent Effect is -3.08% in test [1]; 18.4% in test [2]; 1.3% in test [3]; -6.37% in test [4]; -1.13% with Trypanosoma cruzi; -3.45% in test [5]. The Percent Effect is 15.9% in [6]; 9.75% in the test listed under Homo sapiens; 4.41% in test [7]; 9.76% in test [8]; -13.2% in [9].

Turning to `CCCc1n[nH]c(C2CN(C(=O)C3=COCCC3)CCO2)n1` (stereo unspecified), the Percent Effect in test [1] is -3.49%; in test [2], 2.63%; in test [3] it was -0.787%; in test [4] it was 5.25%; in the test on Trypanosoma cruzi, 2.52%; in test [5], 1.44%. Also, the Percent Effect in test [6] is -2.96%; in the test filed under Homo sapiens it was 2.6%; in [7], 2.46%; in test [8], 1.24%; in [9], 10.7%.

In the case of `CC(NC(=O)N(C)Cc1ccc(Cl)s1)c1ccccn1` (stereo unspecified), the Percent Effect in test [1] was -2.39%; in [2] it was 13.9%; in test [3], 9.06%; in test [4], -0.224%; in the test with Trypanosoma cruzi, 0.308%; in test [5], 1.07%. Moreover, the Percent Effect in test [6] is 6.86%; in the test filed under Homo sapiens, 14.4%; in test [7], 3.12%; in test [8] it was 12.7%; in test [9], -14.9%.

Turning to `Cc1cccc(C)c1OCCNC(=O)NC(C)c1nncn1C` (stereo unspecified), the Percent Effect in [1] is -5.7%; in test [2] it was 15.6%; in [3], -1.02%; in [4], -14.1%; with Trypanosoma cruzi, 5%; in test [5], -2.32%. The Percent Effect is 25.8% in test [6]; 18.1% in the test listed under Homo sapiens; 8.57% in test [7]; 23.5% in test [8]; -21.4% in test [9].

Turning to `CC(NC(=O)N1CCC(n2cncn2)CC1)c1ccc(F)cc1F` (stereo unspecified), the Percent Effect in test [1] was -3.51%; in test [2], 12.7%; in test [3], -2.69%; in [4], 7.75%; in the test on Trypanosoma cruzi, -0.0944%; in test [5] it was -1.14%. Moreover, the Percent Effect is 8.6% in test [6]; 8.31% in the test listed under Homo sapiens; 5.42% in test [7]; 13.9% in [8]; -5.72% in [9].

As to `OCC1CCCN1c1cc(NCCc2c[nH]c3ccccc23)ncn1` (stereo unspecified), the Percent Effect in test [1] was -4.95%; in test [2], 0%; in test [3], 12.3%; in test [4], -7.58%; with Trypanosoma cruzi it was -2.15%; in test [5] it was 0%. Also, the Percent Effect in test [6] is 18.6%; in the test listed under Homo sapiens, 35.3%; in test [7] it was 1.07%; in test [8], 7.5%; in [9], -5.88%.

As to `CCc1cnc(CN(C)C2CCN(CCc3cccs3)C2)o1` (stereo unspecified), the Percent Effect in test [1] was -4.76%; in test [2] it was 15.8%; in [3], -3.51%; in test [4], -0.997%; in the test with Trypanosoma cruzi, -2.89%; in test [5], -5.4%. Moreover, the Percent Effect in [6] is 12.3%; in the test listed under Homo sapiens, 2.05%; in [7], 10.3%; in test [8], 18.5%; in [9], -5.25%.
